# Measured values taken from PubChem BioAssay (EPA / NIEHS).
# Results filed as inconclusive are left out. Calls of active or inactive are those of the source. Rule for the calls, unless noted: active = hit-call score of the fitted dose curve at least 0.9, where 1 is the maximum; inconclusive = response in the unintended direction; inactive = score below 0.9.
# Experiments:
# [1] = system: turtle Thyroid Hormone Receptor, alpha (TRa), gene 101949057; assay: ATG_trTRa_XSP2: Attagene TRANS-FACTORIAL Multi-Species (XSP1) HepG2 Assay for turtle Thyroid Hormone Receptor, alpha (TRa) (AID 2283834);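 note: hits raise reporter mRNA over the DMSO baseline so AC50 marks activators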
# How it was run: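 Readout: reporter mRNA induction, fluorescence after RT-PCR, HpaI digestion and capillary electrophoresis. Transiently transfected HepG2, exogenous NR-Gal4 chimera driving GAL4-UAS reporter, 24 h compound exposure. Activity fitted upward relative to DMSO baseline.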
# [2] = molecular target: human Thyroid hormone Receptor alpha (TRa), THRA (gene 7067) (UniProt P10827); assay: ATG_hTRa_XSP2: Attagene TRANS-FACTORIAL Multi-Species (XSP2) HepG2 Assay for human Thyroid hormone Receptor alpha (TRa) (AID 2283838)
# How it was run: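 HepG2 cells transiently transfected with multiplexed GAL4-UAS reporter units and exogenous NR-GAL4 chimeras; 24 h chemical exposure with 3 nM 6-alpha-fluorotestosterone and 1.5 nM norgestrel present. Reporter mRNA measured by RT-PCR, FAM labelling, HpaI digestion, capillary electrophoresis; gain-of-signal versus DMSO.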
# [3] = molecular target: frog Thyroid hormone Receptor alpha (TRa), thra-a (gene 397942) (UniProt P15204); assay: ATG_frTRa_XSP2: Attagene TRANS-FACTORIAL Multi-Species (XSP2) HepG2 Assay for frog Thyroid hormone Receptor alpha (TRa) (AID 2283839)
# How it was run: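 Read-out: fluorescent reporter-transcript fragments resolved by capillary electrophoresis after RT-PCR and HpaI cut. Human HepG2 liver cells carry a transfected frog TRα-Gal4 chimera driving a UAS reporter; 24 h exposure, DMSO baseline, positive-direction fit.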
# [4] = molecular target: human Thyroid hormone Receptor beta (TRb), THRB (gene 7068) (UniProt P10828); assay: ATG_hTRb_XSP2: Attagene TRANS-FACTORIAL Multi-Species (XSP2) HepG2 Assay for human Thyroid hormone Receptor beta (TRb) (AID 2283840);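 note: actives raise reporter mRNA so potency reflects agonist-like gain of signal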
# How it was run: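 Read-out: reporter mRNA induction (RT-PCR, 6-FAM labeling, capillary electrophoresis), gain-of-signal relative to DMSO baseline. Transiently transfected HepG2 TRANS multiplex (NR-Gal4 chimeras, GAL4-UAS reporters), 24 h chemical exposure; medium contained 3 nM 6-alpha-fluorotestosterone plus 1.5 nM norgestrel.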
# [5] = system: IYD (gene 389434); assay: CCTE_GLTED_hIYD: CCTE's human Iodotyrosine Deiodinase (xIYD) Inhibition Assay, Great Lakes Toxicology and Ecology Division (GLTED) Lab (AID 2284317);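 note: cell-free human IYD enzyme made in baculovirus insect cells; iodide freed from monoiodotyrosine measured by cerium arsenite color change at 420 nm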
# How it was run: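 Human IYD expressed in a baculovirus-insect cell system was incubated 3 h with monoiodotyrosine and test chemical. Released iodide, separated on Dowex columns, was quantified by the Sandell-Kolthoff reaction at 420 nm; plates were normalized to MNT and DMSO/NaOH controls.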
# [6] = molecular target: Estrogen receptor (Homo sapiens) (UniProt P03372); assay: NVS_NR_hER: NovaScreen (NVS) Nuclear Receptor Binding Assay for human Estrogen Receptor (ER) (AID 2283348)
# How it was run: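 Radioligand competitive displacement binding to estrogen receptor from MCF7 extract, cell-free; 18 h after dosing, scintillation read-out. Primary screen in duplicate at 25 uM; actives followed up in concentration series; loss of signal vs DMSO.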
# [7] = molecular target: mouse Estrogen Receptor alpha (Era), Esr1 (gene 13982) (UniProt P19785); assay: NVS_NR_mERa: NovaScreen (NVS) Nuclear Receptor Binding Assay for mouse Estrogen Receptor alpha (Era) (AID 2283378);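 note: hit means loss of bound radioligand signal relative to DMSO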
# How it was run: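 Filter scintillation counts of bound radioligand, measured 18 h post-dose, gave the readout; decreased signal relative to DMSO controls indicated displacement from mouse Era. Primary screen ran in duplicate at 25 uM; active chemicals were retested across concentrations.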
# [8] = CCTE_Shafer_MEA_dev_per_burst_spike_percent: CCTE's Neural Network Formation Assay for Percent of Spikes in a Burst, Shafer Lab (AID 2284032; active = hit-call score of the fitted dose curve at least 0.9, where 1 is the maximum; inactive = score below 0.9)
# How it was run: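 Rat primary cortical neurons on 16-electrode MEA wells, dosed from plating day 0 for 12 days with renewal on DIV 5 and 9; spikes-in-bursts percentage averaged over bursting electrodes, collapsed as AUC across days 5, 7, 9, 12; loss direction versus DMSO.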
# [9] = molecular target: human Esterase Plasma (ES), BCHE (gene 590) (UniProt P06276); assay: NVS_ENZ_hES: NovaScreen (NVS) Enzymatic Assay for human Esterase Plasma (ES) (AID 2283157)
# How it was run: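 Esterase from human plasma, cell-free, colorimetric absorbance read 0.25 h after dosing. Screened at 25 uM in duplicate, with threshold-passing chemicals run in concentration-response up to 50 uM; loss of signal fitted versus DMSO.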
# [10] = molecular target: chimpanzee Androgen Receptor (AR), AR (gene 747460) (UniProt O97775); assay: NVS_NR_cAR: NovaScreen (NVS) Nuclear Receptor Binding Assay for chimpanzee Androgen Receptor (AR) (AID 2283346);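 note: radioligand displacement from AR measured by scintillation counting in a cell-free assay; a loss of bound radioligand signal versus DMSO counts as binding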
# How it was run: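 Radioligand binding to chimpanzee AR expressed in Sf9/Sf21 cells, cell-free, measured 72 h after dosing by lysate-based scintillation counting. Loss of signal vs DMSO; initial duplicate screen at 25 uM, actives retested in concentration series.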
# [11] = CCTE_Mundy_HCI_Cortical_Synap_Neur_Matur_BPCount: CCTE's Synaptogenesis and Neurite Maturation Assay in rat cortical cells for Branch Point Count, Mundy Lab (AID 2284211; active = hit-call score of the fitted dose curve at least 0.9, where 1 is the maximum; inactive = score below 0.9)
# How it was run: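 Branch point number is quantified by automated imaging of fluorescently labelled neurites and synapses in rat primary cortical neurons exposed from DIV 7 to DIV 12. Activity is analysed relative to DMSO negative control.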
# [12] = CCTE_Mundy_HCI_Cortical_NOG_NeuriteCount: CCTE's Neurite Outgrowth Assay in rat cortical cells for Neurite Count, Mundy Lab (AID 2284212; active = hit-call score of the fitted dose curve at least 0.9, where 1 is the maximum; inactive = score below 0.9;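 note: cells fixed about two days after chemical exposure began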)
# How it was run: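 Neurite number per cell from high-content imaging of betaIII-tubulin immunostaining, with Hoechst nuclear counterstain.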
# [13] = CCTE_Mundy_HCI_Cortical_Synap_Neur_Matur_NeuriteCount: CCTE's Synaptogenesis and Neurite Maturation Assay in rat cortical cells for Neurite Count, Mundy Lab (AID 2284222; active = hit-call score of the fitted dose curve at least 0.9, where 1 is the maximum; inactive = score below 0.9;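 note: exposure from day 7 to day 12 in vitro with readout at day 12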)
# How it was run: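 Primary rat cortical cells were plated, treated with AraC at DIV 5, then exposed to chemicals from DIV 7 through DIV 12. After fixation and immunostaining for MAP2 and synaptophysin, imaging quantified neurites, with DMSO as the negative control.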
# [14] = CCTE_Mundy_HCI_hNP1_Pro_ResponderAvgInten: CCTE's Proliferation Assay in human neuroprogenitor cells, Mundy Lab (AID 2284224);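 note: human neural progenitor cells hNP1 derived from WA09 embryonic stem cells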
# How it was run: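 Proliferation read as average intensity of BrdU-positive cells, imaged at 26.25 h post-dosing: chemical exposure started after 40–44 h culture, BrdU during final 4 h, paraformaldehyde fixation. Positive-direction fit relative to DMSO.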
# [15] = CCTE_Mundy_HCI_Cortical_NOG_BPCount: CCTE's Neurite Outgrowth Assay in rat cortical cells for Branch Point Count, Mundy Lab (AID 2284237; active = hit-call score of the fitted dose curve at least 0.9, where 1 is the maximum; inactive = score below 0.9)
# How it was run: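 Measured 50.33 h after dosing, this morphology endpoint uses rat primary cortical cultures labelled for betaIII-tubulin. Branch points are quantified by high-content imaging, with DMSO as negative control and baseline.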
# [16] = CCTE_Mundy_HCI_hNP1_Casp3_7: CCTE's Caspase-Glo 3/7 Assay in human neuroprogenitor cells for Apoptosis, Mundy Lab (AID 2284240; active = hit-call score of the fitted dose curve at least 0.9, where 1 is the maximum; inactive = score below 0.9)
# How it was run: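 Luminescent caspase-3/7 readout, 26.5 h post-dose, in human neural progenitor cells from WA09 embryonic stem cells. Cells grew 40–44 h at 37 °C, 5% CO2 before chemical addition. Activity analysed as signal increase over DMSO baseline.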
# [17] = molecular target: human Thyroid Receptor Alpha (TRa), THRA (gene 7067) (UniProt P10827); assay: NVS_NR_hTRa_Antagonist: NovaScreen (NVS) Nuclear Receptor Binding Assay for human Thyroid Receptor Alpha Antagonism (TRa) (AID 2283362);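 note: activity is loss of signal relative to DMSO baseline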
# How it was run: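 AlphaLISA chemiluminescent immunoassay readout, taken 1 h post-dosing in a cell-free system with extracted protein. Activity was scored as signal loss against DMSO negative control, from duplicate single-concentration (25 uM) testing followed by concentration-response follow-up.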
# [18] = CCTE_Shafer_MEA_dev_AB: CCTE's Alamar Blue Assay for Cytotoxicity in the Neural Network Formation Assay, Shafer Lab (AID 2284083);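 note: resazurin reduction fluorescence as viability of cultured neurons; twelve days of exposure from plating with re-dosing on DIV 5 and 9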
# How it was run: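 Rat cortical primary cultures, 1.5 x 10^5 cells/well on MEA; continuous compound exposure over 12 days of network development, re-dosed with full medium change DIV 5 and 9. Alamar Blue fluorescence; loss of signal = cytotoxicity vs DMSO baseline.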
# human Esterase Plasma (ES), BCHE (gene 590), sequence (P06276 whole entry, looked up): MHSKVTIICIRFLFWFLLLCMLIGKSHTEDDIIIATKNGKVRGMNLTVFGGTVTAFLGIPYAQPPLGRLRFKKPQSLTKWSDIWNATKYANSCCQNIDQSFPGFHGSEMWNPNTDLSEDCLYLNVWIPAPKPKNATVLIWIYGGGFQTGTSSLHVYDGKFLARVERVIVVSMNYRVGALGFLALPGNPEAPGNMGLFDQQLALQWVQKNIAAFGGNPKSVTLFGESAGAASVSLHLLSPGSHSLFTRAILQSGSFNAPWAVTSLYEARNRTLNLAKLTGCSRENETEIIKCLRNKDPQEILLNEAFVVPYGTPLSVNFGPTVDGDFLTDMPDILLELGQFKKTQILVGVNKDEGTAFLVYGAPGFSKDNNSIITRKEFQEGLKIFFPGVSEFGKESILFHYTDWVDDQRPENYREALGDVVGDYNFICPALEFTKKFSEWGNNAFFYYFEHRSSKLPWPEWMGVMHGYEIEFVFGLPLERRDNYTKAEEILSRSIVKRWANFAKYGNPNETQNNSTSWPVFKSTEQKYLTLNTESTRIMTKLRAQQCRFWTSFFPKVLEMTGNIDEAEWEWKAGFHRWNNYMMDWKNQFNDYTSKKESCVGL
# mouse Estrogen Receptor alpha (Era), Esr1 (gene 13982), sequence (P19785 whole entry, looked up): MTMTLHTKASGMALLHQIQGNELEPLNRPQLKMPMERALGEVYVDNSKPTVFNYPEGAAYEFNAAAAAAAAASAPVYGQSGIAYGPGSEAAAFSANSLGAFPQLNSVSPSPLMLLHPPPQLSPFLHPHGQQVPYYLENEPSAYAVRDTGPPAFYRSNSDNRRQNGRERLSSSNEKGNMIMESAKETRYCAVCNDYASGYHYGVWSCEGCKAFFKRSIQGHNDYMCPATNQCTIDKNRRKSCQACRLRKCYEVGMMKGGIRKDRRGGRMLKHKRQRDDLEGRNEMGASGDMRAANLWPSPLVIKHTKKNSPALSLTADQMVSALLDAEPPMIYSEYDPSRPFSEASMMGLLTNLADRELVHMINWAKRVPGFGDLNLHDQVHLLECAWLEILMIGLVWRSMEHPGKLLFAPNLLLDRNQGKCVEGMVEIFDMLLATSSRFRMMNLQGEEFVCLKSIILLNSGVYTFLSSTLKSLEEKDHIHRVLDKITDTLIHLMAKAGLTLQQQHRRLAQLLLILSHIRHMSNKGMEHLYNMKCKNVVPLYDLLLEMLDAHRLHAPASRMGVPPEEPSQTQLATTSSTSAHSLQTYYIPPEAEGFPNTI
# human Thyroid Receptor Alpha (TRa), THRA (gene 7067), sequence (P10827 whole entry, looked up): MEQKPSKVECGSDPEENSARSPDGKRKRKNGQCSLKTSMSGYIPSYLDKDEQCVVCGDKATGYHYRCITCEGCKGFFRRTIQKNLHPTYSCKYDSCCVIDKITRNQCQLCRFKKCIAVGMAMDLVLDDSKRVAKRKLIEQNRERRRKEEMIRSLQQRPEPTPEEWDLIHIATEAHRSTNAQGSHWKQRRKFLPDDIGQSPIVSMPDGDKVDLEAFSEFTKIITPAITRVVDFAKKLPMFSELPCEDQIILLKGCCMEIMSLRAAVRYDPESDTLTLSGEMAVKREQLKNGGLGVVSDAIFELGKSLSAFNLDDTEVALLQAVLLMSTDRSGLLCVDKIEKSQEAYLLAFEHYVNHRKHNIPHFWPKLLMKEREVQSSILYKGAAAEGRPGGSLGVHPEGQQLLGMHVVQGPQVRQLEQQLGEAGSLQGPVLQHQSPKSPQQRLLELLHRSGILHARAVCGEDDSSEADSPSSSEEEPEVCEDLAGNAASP
# human Thyroid hormone Receptor alpha (TRa), THRA (gene 7067), sequence (P10827 whole entry, looked up, the tested form may be a part): as the sequence (P10827 whole entry, looked up) above
# human Thyroid hormone Receptor beta (TRb), THRB (gene 7068), sequence (P10828 whole entry, looked up, the tested form may be a part): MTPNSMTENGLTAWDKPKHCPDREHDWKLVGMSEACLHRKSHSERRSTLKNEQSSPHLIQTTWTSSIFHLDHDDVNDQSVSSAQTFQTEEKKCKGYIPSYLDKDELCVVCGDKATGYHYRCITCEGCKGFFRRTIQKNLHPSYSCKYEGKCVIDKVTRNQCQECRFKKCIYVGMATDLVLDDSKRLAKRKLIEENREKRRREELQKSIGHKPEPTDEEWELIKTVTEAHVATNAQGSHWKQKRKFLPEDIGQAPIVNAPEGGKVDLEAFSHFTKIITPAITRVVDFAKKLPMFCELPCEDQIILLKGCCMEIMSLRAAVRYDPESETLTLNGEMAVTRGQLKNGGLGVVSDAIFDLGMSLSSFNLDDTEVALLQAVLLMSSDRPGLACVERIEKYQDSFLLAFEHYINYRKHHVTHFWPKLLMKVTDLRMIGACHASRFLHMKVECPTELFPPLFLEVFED
# frog Thyroid hormone Receptor alpha (TRa), thra-a (gene 397942), sequence (P15204 whole entry, looked up, the tested form may be a part): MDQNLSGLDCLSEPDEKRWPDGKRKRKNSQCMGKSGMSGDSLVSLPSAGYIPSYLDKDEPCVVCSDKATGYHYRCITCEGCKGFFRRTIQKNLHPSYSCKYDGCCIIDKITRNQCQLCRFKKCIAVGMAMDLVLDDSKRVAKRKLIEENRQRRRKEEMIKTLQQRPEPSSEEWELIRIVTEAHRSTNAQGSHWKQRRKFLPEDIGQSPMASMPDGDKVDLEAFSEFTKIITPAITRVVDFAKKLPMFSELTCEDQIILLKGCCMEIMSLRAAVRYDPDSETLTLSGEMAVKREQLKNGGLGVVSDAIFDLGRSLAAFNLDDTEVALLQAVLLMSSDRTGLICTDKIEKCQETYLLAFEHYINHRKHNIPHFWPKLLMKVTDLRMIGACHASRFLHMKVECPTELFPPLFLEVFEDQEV
# Estrogen receptor (Homo sapiens), sequence (P03372 whole entry, looked up): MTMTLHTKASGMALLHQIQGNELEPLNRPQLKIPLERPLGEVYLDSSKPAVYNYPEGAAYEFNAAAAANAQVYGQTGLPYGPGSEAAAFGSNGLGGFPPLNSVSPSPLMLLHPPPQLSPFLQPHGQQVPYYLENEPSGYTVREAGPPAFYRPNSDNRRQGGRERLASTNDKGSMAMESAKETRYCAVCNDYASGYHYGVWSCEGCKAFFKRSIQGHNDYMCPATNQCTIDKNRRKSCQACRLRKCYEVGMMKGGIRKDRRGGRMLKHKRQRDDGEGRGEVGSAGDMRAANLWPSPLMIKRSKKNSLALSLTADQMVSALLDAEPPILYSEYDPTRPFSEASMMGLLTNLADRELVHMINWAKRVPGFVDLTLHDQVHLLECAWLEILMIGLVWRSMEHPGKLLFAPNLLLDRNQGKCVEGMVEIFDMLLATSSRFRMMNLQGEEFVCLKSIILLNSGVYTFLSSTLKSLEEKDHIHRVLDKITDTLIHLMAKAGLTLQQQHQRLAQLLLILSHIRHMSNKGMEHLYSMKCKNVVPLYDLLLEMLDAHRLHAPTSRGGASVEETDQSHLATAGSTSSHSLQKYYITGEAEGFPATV
# chimpanzee Androgen Receptor (AR), AR (gene 747460), sequence (O97775 whole entry, looked up): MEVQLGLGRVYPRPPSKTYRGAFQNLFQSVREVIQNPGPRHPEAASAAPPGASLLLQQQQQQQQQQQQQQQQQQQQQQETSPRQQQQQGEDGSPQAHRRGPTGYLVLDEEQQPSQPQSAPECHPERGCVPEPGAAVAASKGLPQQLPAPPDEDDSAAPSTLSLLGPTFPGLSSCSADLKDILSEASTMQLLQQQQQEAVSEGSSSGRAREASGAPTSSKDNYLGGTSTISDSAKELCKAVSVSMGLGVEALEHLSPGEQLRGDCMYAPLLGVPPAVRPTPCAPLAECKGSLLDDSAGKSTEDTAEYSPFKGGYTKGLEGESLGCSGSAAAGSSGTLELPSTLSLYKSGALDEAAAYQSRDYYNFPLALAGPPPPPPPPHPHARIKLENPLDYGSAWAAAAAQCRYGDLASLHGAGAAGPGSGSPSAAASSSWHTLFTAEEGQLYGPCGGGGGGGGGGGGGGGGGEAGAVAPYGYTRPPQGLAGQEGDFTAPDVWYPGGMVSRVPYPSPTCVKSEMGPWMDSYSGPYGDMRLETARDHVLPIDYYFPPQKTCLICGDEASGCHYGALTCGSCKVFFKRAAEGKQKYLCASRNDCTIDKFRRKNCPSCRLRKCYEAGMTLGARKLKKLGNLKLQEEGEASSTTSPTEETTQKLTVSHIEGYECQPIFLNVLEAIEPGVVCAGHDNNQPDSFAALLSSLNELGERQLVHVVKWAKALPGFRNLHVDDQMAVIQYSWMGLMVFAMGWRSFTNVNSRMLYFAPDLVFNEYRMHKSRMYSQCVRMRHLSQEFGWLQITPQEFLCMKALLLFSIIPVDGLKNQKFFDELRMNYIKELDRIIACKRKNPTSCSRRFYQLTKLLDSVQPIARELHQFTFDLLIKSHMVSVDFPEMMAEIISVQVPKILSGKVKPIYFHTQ
structure (smiles),measurement,setting,value
CC(C)(c1cc(Cl)c(O)c(Cl)c1)c1cc(Cl)c(O)c(Cl)c1,outcome,[1],inactive
same,outcome,[2],inactive
same,outcome,[3],inactive
same,outcome,[4],inactive
same,AC50,[5],100 µM (active)
Oc1ccc(C2(c3ccc(O)cc3)c3ccccc3-c3ccccc32)cc1,AC50,[6],0.644 µM (active)
same,AC50,[7],0.432 µM (active)
CC(C)CCCCCCCOP(=O)(Oc1ccccc1)Oc1ccccc1,outcome,[8],inactive
CC1OC(C)OC(C)O1 (centres undefined),outcome,[9],inactive
CCCCCCCCCCCCCCCC[N+](C)(C)C,AC50,[5],38.7 µM (active)
CC[N+](=O)[O-],outcome,[10],inactive
CNC(=N[N+](=O)[O-])NCC1CCOC1 (centres undefined),outcome,[11],inactive
same,outcome,[12],inactive
same,outcome,[13],inactive
same,outcome,[14],inactive
same,outcome,[15],inactive
same,outcome,[16],inactive
CC1CCCC1.[C-]#[O+].[C-]#[O+].[C-]#[O+].[Mn],outcome,[17],inactive
same,outcome,[18],inactive
